These results are taken from PubChem BioAssay AID1347087 (National Center for Advancing Translational Sciences (NCATS), 2019).

SMILES strings stand for the structures. Several values for one entry are separate records, joined by “and”; a condition that tells them apart may be missing. Equal values may be shown once. Records with an inconclusive call do not appear. Activity calls are given as the source filed them. The call rests on the fitted dose curve.

The test in a line: qHTS for Inhibitors of the Functional Ribonucleoprotein Complex (vRNP) of Lassa (LASV) Arenavirus: LASV Confirmatory Screen - GLuc reporter signal. As to conditions: LASV minigenome vRNP, Gaussia luciferase reporter; series mostly up to 53.9 µM; activity, negative = inhibition: at the top concentration.
With `CCN(CC)C(=O)N[C@@H]1C=C2c3cccc4[nH]cc(c34)C[C@@H]2N(C)C1`, the “activity, negative = inhibition” value is -9.43% (inactive).

Consider `CC(=O)[C@H]1CC[C@H]2[C@@H]3CCC4=CC(=O)CC[C@]4(C)[C@H]3CC[C@]12C`, for which the Potency is 21.7 µM (active).

`Cc1ccc2c(c1)C1CN(C)CCC1N2` (stereo not drawn): the “activity, negative = inhibition” value is -9.24% [at 19.4 µM] (inactive).

Take `COc1cccc(-c2ccc(NC(=O)C3=C(C(=O)O)CCC3)c(F)c2)c1`: the Potency is 6.85 µM (active).

Take `Fc1ccc(CNc2ncnc3ccc(F)cc23)cc1`: the Potency was 6.85 µM (active).

`CC[C@@]1([C@@H]2O[C@@H]([C@H]3O[C@@](O)(CO)[C@H](C)C[C@H]3C)C[C@H]2C)CC[C@H]([C@]2(C)CC[C@]3(C[C@H](O)[C@@H](C)[C@@H]([C@@H](C)[C@@H](OC)[C@H](C)C(=O)O)O3)O2)O1`: the Potency was 0.335 µM (active).

As to `CC(C)(C)C1CCC(CC2=C(O)c3ccccc3C(=O)C2=O)CC1` (stereo not drawn), the Potency was 6.85 µM (active).

As to `CC(O)C(O)[C@H]1CNc2nc(N)[nH]c(=O)c2N1` (stereo partly drawn), the “activity, negative = inhibition” value was 11.1% (inactive).

Take `O=C(Nc1ccc([N+](=O)[O-])cc1Cl)c1cc(Cl)ccc1O`: the Potency was 0.968 µM (active).

Take `Cc1cc2c(C(C)C)c(O)c(O)c(C=O)c2c(O)c1-c1c(C)cc2c(C(C)C)c(O)c(O)c(C=O)c2c1O`: the Potency was 9.68 µM (active).

Regarding `CCOC(=O)OCC/C(SC(=O)OCC)=C(\C)N(C=O)Cc1cnc(C)nc1N`, the “activity, negative = inhibition” value was -20.6% (inactive).

In the case of `O=C1Cc2cc(CCN3CCN(c4nsc5ccccc45)CC3)c(Cl)cc2N1`, the Potency was 2.17 µM (active) and 3.43 µM (active).

As for `N#CC(=C(\N)Sc1ccccc1N)/C(C#N)=C(/N)Sc1ccccc1N`, the Potency was 0.0685 µM (active).
